In PubChem BioAssay AID651843 (National Center for Advancing Translational Sciences (NCATS), 2012):
This is one part of the list. Inconclusive results are not listed. Unmarked numbers belong to inactive results. Calls follow the shape of the dose curve; as a rule, active = well fitted inhibition curve with a large enough effect; inconclusive = small, poorly fitted or top-dose-only effect; inactive = no such curve, though single readings can be large or run the other way.

assay: qHTS Assay for Inhibitors of MBNL1-poly(CUG) RNA binding: Counterscreen HTRF assay; details: His-Menin/biotin-MLL peptide TR-FRET counterscreen; series mostly up to 57.6 µM; activity, negative = inhibition: at the top concentration
Description: NIH Chemical Genomics Center [NCGC] NIH Molecular Libraries Probe Production Centers Network [MLPCN] MLPCN Grant: R03 MH087421-01 Assay Submitter (PI): Charles Thornton NCGC Assay Overview: Expanded CTG repeats in the 3' untranslated region of the DM protein kinase (DMPK) gene causes type I myotonic dystrophy (DM1). DM1 is a multi-systemic disease with a prevalence of 1/7000. Clinical features include myotonia, progressive muscle weakness and wasting, cardiac arrhythmia, insulin resistance, hypersomnolence, cataracts, and other symptoms. The pathogenic effect of expanded CTG repeats stems from deleterious effects of the mutant transcript. CUGexp mRNA accumulates in nuclear foci and sequesters proteins of the muscleblind family, of which MBNL1 is the most common family member in skeletal muscles. […] This brings the terbium label within close proximity to XL665 to allow time-resolved fluorescence resonance energy transfer (TR-FRET). […]
This assay uses a ratiometric measurement of TR-FRET binding assay with His-Menin and Biotin-MLL peptide. […] (3) Add 1 ul of 0.22 ng/ul terbium labeled anti-His antibody (0.055 ng/ul final concentration) (4) Add 1 ul of 20 nM streptavidin-XL665 (5 nM final concentration) (5) Incubate 60 min at room temperature (6) Detect the assay plate in a EnVision plate reader (PerkinElmer) with Ex=340 nm, Em1=665 nm and Em2=545 nm.

Row | Compound | activity, negative = inhibition [%]
1 | CCOC(=O)c1c(C)[nH]c2c1-c1ccccc1C(=O)C2=O | 4.75
2 | NCCC[C@H](N)CC(=O)N[C@H]1CNC(=O)[C@H]([C@H]2C[C@H](O)NC(N)=N2)NC(=O)/C(=C/NC(N)=O)NC(=O)[C@H](CO)NC(=O)[C@H](CO)NC1=O | -2.75
